Most compounds without a hit are left out; they make up all but 5.7% or so of the library.
KDM4E inh: qHTS Assay for Inhibitors of Human Jumonji Domain Containing 2E (JMJD2E) | 230,000 tested, 1.6% active | AID 2147, 2009 | Lysine-specific demethylase 4E (Homo sapiens), B2RXH2 | Potency, µM (series often up to 57.1 µM), without a hit: top-dose activity change, negative = inhibition, usual class: inhibitors | JMJD2E catalytic domain, FDH-coupled NADH fluorescence (FDH is formaldehyde dehydrogenase); active means well fitted inhibition curve with a large enough effect, not every such curve was filed as active; inconclusive means small, poorly fitted or top-dose-only effect, or another doubt; inactive means no such curve, though single readings can be large or run the other way;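 further: potency means the concentration at half of the fitted maximal effect; 0% = wells with enzyme and -100% = buffer wells without enzyme; nearly all actives have a fitted effect of over 50% in size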
JMJD2A Tudor inh: qHTS Assay for Inhibitors of JMJD2A-Tudor Domain; Lysine-specific demethylase 4A (Homo sapiens), O75164; AlphaScreen JMJD2A-Tudor / H3K4me3 peptide binding; Potency, µM (series often up to 114 µM), for the others: at the highest dose activity change, negative = inhibition, actives largely listed as inhibitors; 390,000 tested, 4.4% active; AID 504339, 2011; further: potency means the concentration at half of the fitted maximal effect; on the % scale 0 is the no-effect control and ±100 the full control effect; nearly all actives have a fitted effect of over 50% in size
PI5P4Ka inh: qHTS for Inhibitors of phosphatidylinositol 5-phosphate 4-kinase (PI5P4K); Phosphatidylinositol 5-phosphate 4-kinase type-2 alpha (Homo sapiens), P48426; PI5P4Kalpha enzyme, ADP-Glo luminescence, 60 min; stronger effect = lower value; max response, %; 330,000 tested, 1.2% active; active means max response of -50% or lower; inconclusive means between -30% and -50%; inactive means -30% or higher; further: value at the top dose of about 77 µM; on the % scale 0 is the no-effect control and ±100 the full control effect
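Controls without substrate or without enzyme flank wells where PI5P4Kalpha converts substrate using 5 microM ATP (final). Incubation lasts 60 minutes at room temperature; ADP formed is read by ADP-Glo luminescence.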
BAZ2B block: qHTS Assay for Inhibitors of BAZ2B; Bromodomain adjacent to zinc finger domain protein 2B (Homo sapiens), Q9UIF8; AlphaScreen BAZ2B-H3K14Ac peptide displacement; Potency, µM (highest dose often 114 µM), for inactives: at the top dose activity change, negative = inhibition, actives largely listed as inhibitors; 360,000 tested, 4.4% active; further: potency means the concentration at half of the fitted maximal effect; on the % scale 0 is the no-effect control and ±100 the full control effect; nearly all actives have a fitted effect of over 60% in size
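Compounds, titrated to a top concentration of 110 uM, were incubated 30 min at room temperature with preformed BAZ2B/acetyl-K14 H3 peptide complex (50 nM each). Proximity signal was measured by AlphaScreen after 20 min with beads.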
HP1b chromo inh: HTS for Inhibitors of HP1-beta Chromodomain Interactions with Methylated Histone Tails | Chromobox protein homolog 1 (Homo sapiens), P83916 | AlphaScreen HP1-beta / biotin-H3K9me3 peptide binding | Potency, µM (series often up to 114 µM), inactives show at the highest dose activity change, negative = inhibition, usual class: inhibitors | 390,000 tested, 0.56% active; further: potency means the concentration at half of the fitted maximal effect; nearly all actives have a fitted effect of over 70% in size
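AlphaScreen: HP1-beta (50 nM) preformed 30 min with biotin-H3(1-18)K9me3 peptide (50 nM) in PBS pH 7.4, 0.01% Tween-20. Compound added for 30 min at RT, then streptavidin donor/nickel chelate acceptor beads (10 ug/mL) for 30 min.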
L3MBTL1 inh: qHTS Assay for the Inhibitors of L3MBTL1. Potency, µM (highest dose often 57.1 µM), inactives show at the highest dose activity, negative = inhibition, usual class: inhibitors. AlphaScreen L3MBTL1–H3K9me1 peptide binding. 230,000 tested, 0.66% active. AID 485360, 2010; further: potency means the concentration at half of the fitted maximal effect; on the % scale 0 is the no-effect control and ±100 the full control effect; nearly all actives have a fitted effect of over 60% in size
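AlphaScreen proximity signal between nickel-chelate acceptor and streptavidin donor beads (final 10 ug/mL) reports binding of 50 nM L3MBTL1 to 75 nM biotin-H3 K9me1 peptide; complex incubated with compounds 30 min at room temperature; cefsulodin titration as control.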
An asterisk follows results filed as active; ? = inconclusive; · = no result given; [ ] = remark or other dose. Unless noted, the call rests on the fitted dose curve; in most records, active means well fitted inhibition curve with a large enough effect; inconclusive means small, poorly fitted or top-dose-only effect; inactive means no such curve, though single readings can be large or run the other way.

SMILES	KDM4E inh	JMJD2A Tudor inh	PI5P4Ka inh	BAZ2B block	HP1b chromo inh	L3MBTL1 inh
CCc1ccc(-n2nc(CO)c(C(=O)NCCCc3ccccc3)n2)cc1	·	-7%	·	1%	25%	·
NS(=O)(=O)c1ccc(N/N=C/c2ccc(O)c(O)c2O)c([N+](=O)[O-])c1	2.8µM*	8.9µM*	-75*	35µM*	13µM*	2.8µM*
Cc1ccc(N2C(=O)CSC23C(=O)N(CC(=O)NC2CCCCC2)c2ccccc23)cc1 (stereo unspecified)	·	-8%	·	4%[57.1 µM]	24%	·
Cc1ccc(C)c(NC(=O)CN(C)C(=O)c2ccc(-c3cccc(C(F)(F)F)c3)o2)c1	·	-6%	2	-34%	20%	-2%
Cc1ccc(NC(=O)CCNS(=O)(=O)c2ccc(OC(F)(F)F)cc2)c(O)c1	·	-10%	-8	-1%	24%	·
CCN(CC)S(=O)(=O)c1ccc(N=Nc2c(N)[nH]c(=O)[nH]c2=O)cc1	-2%	-7%	-67*	-10%	20%	-6%
O=C1/C(=C/N(C(=O)c2ccco2)c2ccc(Br)cc2)Sc2ccccc21	?	56µM*	-13	?	?	-9%
COc1ccc(C)cc1Nc1n[n+](-c2ccccc2)c(-c2c(OC)ccc3ccccc23)s1	·	?	-54*	?	-16%	-9%
CCOC(=O)/C(C#N)=N/Nc1ccc(S(=O)(=O)N2CCc3ccccc32)cc1	0%	?	1	?	?	-15%
COCCN(CCOC)S(=O)(=O)c1ccc(C(=O)Nc2nnc(C3CC3)o2)cc1	-8%	10µM*	1	32µM*	26%	-15%
CCN1CCN(c2ncc3c(n2)CCN(Cc2cc(Br)cs2)C3)CC1	·	79µM*	·	50µM*	4%	·
COc1ccc(C(=O)/C(=C/c2cccs2)c2nc3ccccc3o2)cc1	-4%	45µM*	-11	-33%	?	·
COc1cccc(N2C(=O)c3ccccc3C2=O)n1	·	6%	·	·	·	·
O=C(O)c1cc(-c2ccc(/C=c3\sc4nc5ccc(Br)cc5n4c3=O)o2)ccc1Cl	·	·	·	18µM*	·	28µM*
Nc1nc(Nc2cccc(C(F)(F)F)c2)sc1C(=O)c1ccccc1	·	-14%	·	-3%	40%	·
O=C(CCNC(=O)c1ccc([N+](=O)[O-])cc1)Nc1cccc(S(=O)(=O)N2CCOCC2)c1	·	-2%	0	0%	32%	2%
C/C(=N/NC(=O)c1cc2ccccc2cc1O)C1C(=O)c2ccccc2C1=O	?	16µM*	?	?	22µM*	·
CCC(C)NC(=S)N1CCN(Cc2ccc3c(c2)OCO3)CC1 (stereo unspecified)	?	-7%[11.4 µM]	-5	50µM*	-11%	-2%
Cc1ccccc1[C@@H](OCCN(C)C)c1ccccc1	-1%[25.5 µM]	·	·	·	·	·
CCOC(=O)c1ccc(N2C(=O)CC(Sc3nnc(C)s3)C2=O)cc1 (stereo unspecified)	-1%	50µM*	-17	-12%	-23%	-5%
Cc1cc(C)n2nc(C(=O)Nc3nccs3)nc2n1	8%	11µM*	·	4%	27%	13%
Cn1c(/C=C/c2ccccc2[N+](=O)[O-])nc2ccccc2c1=O	·	-4%	5	-6%	11%	5%
O=C(Nc1nc2n(n1)C(c1ccccc1)C=C(c1ccccc1)N2)c1ccccc1 (stereo unspecified)	·	56µM*	·	20µM*	50%	·
CCOc1ccc2[nH]c(=S)[nH]c2c1	5%	45µM*	-9	-4%	-9%	·
CC12CCC=CC1C(c1ccc(F)c(/C=C/c3ccccc3)c1)N(Cc1ccccc1)C2=O (stereo unspecified)	·	-14%	·	·	22%	·
SMILES	KDM4E inh	JMJD2A Tudor inh	PI5P4Ka inh	BAZ2B block	HP1b chromo inh	L3MBTL1 inh
CN(Cc1cccs1)c1ncnc2ccc(-c3ccc4cnn(C)c4c3)cc12	·	-32%	·	·	·	·
COc1ccc(-c2c3c(=O)n(C)c(=O)n(C)c3cn2Cc2ccccn2)cc1	?	-36%	·	50µM*	40%	-1%
CN(C)CC#CCCCCCCC#CCN(C)C	-11%	·	·	6%	·	·
CCOc1ccc(S(=O)(=O)Nc2cccc(-c3ccc(N4CCC(C)CC4)nn3)c2)cc1	·	-28%	·	-10%	-11%[57 µM]	·
CC(C)NCCOCCOc1ccc(Cl)cc1Br	?	3.2µM*	-2	?	-18%	10%
Cc1csc(=Nc2cccnc2)n1CC1CCCCC1	-3%	-22%	-4	45µM*	6%	-6%
O=C1C=C(Nc2cccc3cccnc23)c2ccccc2C1=O	·	56µM*	-10	56µM*	?	?
O=C(Nc1cc([N+](=O)[O-])ccc1Cl)C(Sc1ccccc1)c1ccccc1 (stereo unspecified)	1%	79µM*	9	-38%	?	-20%
CC(Sc1nnc(-c2ccc(Cl)cc2Cl)n1Cc1ccccc1)C(=O)Nc1nccs1 (stereo unspecified)	-1%	79µM*	-2	-7%	?	-1%
Cc1ccc(CN2C(=O)C(Cc3ccccc3)Nc3ncnc(N4CCN(c5ccccc5)CC4)c32)cc1 (stereo unspecified)	·	-30%	6	-33%	52%	-11%
CN(C1CCCCC1)S(=O)(=O)c1ccc2c(c1)c(=O)c(C(=O)N1CCN(c3ccccc3F)CC1)cn2C	·	-23%	·	·	5%	·
CCOC(=O)c1c(CN2CCN(c3ccccc3)CC2)oc2cc(Br)c(O)cc12	·	50µM*	-8	?	-6%	·
CCC(C)(C)NC(=O)CCCSc1nc2ccccc2[nH]1	5%	2%[11.4 µM]	0	5%	49%	·
N/C(=N\OC(=O)c1ccc([N+](=O)[O-])cc1Cl)c1ccccn1	·	?	0	56µM*	-22%	-5%
COc1cccc2oc3cc(C#Cc4ccccn4)ccc3c(=O)c12	·	22µM*	-23	40µM*	68%	-8%
Cc1ccc(CNC(=O)c2ccc3c(=O)n(CC4CCCO4)c(=S)[nH]c3c2)cc1 (stereo unspecified)	0%	-10%	·	3%	25%	·
O=C(Nc1ccccc1F)c1ccc(Cn2nc(N3CCN(c4ccccc4)CC3)ccc2=O)o1	·	50µM*	·	32µM*	8%	·
COc1cc2c(cc1OC)CN(Cc1ccc(C)cc1)CC2	·	-15%	-6	-8%	26%	-5%
